# From the supplement of paper PMC6555819
# Columns and labels:
# Experiment in all cases: PBM binding z-score (relative to random genomic background probes); higher = stronger binding; sequences stand for … in GC…GCGATTGACAGCGTAGAATGAAGG
# [1] = tested on: FXR:RXRa (NR concentration 270 nM, RXRa partner concentration 90 nM)
# Procedure, shortened: (§1)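 Scanned fluorescence from custom Agilent 4×180K protein-binding microarrays was regression-normalized. Binding z-scores use random background probes as reference. Ligand-free nuclear receptor dimers were incubated on the arrays for 1 h and detected with antibodies against each partner (one per run).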
# [2] = tested on: LXRa:RXRa (NR concentration 270 nM, RXRa partner concentration 90 nM)
# Procedure, shortened: as §1
# [3] = tested on: LXRa homodimer (NR concentration 270 nM)
# Procedure, shortened: as §1
# [4] = tested on: LXRb:RXRa (NR concentration 270 nM, RXRa partner concentration 90 nM)
# Procedure, shortened: as §1
# [5] = tested on: LXRb homodimer (NR concentration 270 nM)
# Procedure, shortened: as §1
# [6] = tested on: PPARa:RXRa (NR concentration 270 nM, RXRa partner concentration 90 nM)
# Procedure, shortened: as §1
# [7] = tested on: PPARg:RXRa (NR concentration 180 nM, RXRa partner concentration 90 nM)
# Procedure, shortened: as §1
# [8] = tested on: PPARg:RXRa 270nM:90nM, anti-RXR (NR concentration 270 nM, RXRa partner concentration 90 nM)
# Procedure, shortened: as §1
# [9] = tested on: PPARg:RXRa 30nM:10nM, anti-RXR (NR concentration 30 nM, RXRa partner concentration 10 nM)
# Procedure, shortened: as §1
# [10] = tested on: PPARg:RXRa 90nM:30nM, anti-RXR (NR concentration 90 nM, RXRa partner concentration 30 nM)
# Procedure, shortened: as §1
# [11] = tested on: PPARg:RXRa DBDmut IVT, anti-RXR (DBD mutation: RXRa K156A/R161A, NR concentration 270 nM, RXRa partner concentration 90 nM)
# Procedure, shortened: as §1
# [12] = tested on: PPARg:RXRa IVT, anti-PPARg (NR concentration 270 nM, RXRa partner concentration 90 nM)
# Procedure, shortened: as §1
# [13] = tested on: PPARg DBDmut:RXRa IVT, anti-PPARg (DBD mutation: PPARg1 K132A/R137A, NR concentration 270 nM, RXRa partner concentration 90 nM)
# Procedure, shortened: as §1
# [14] = tested on: PPARg DBDmut IVT, anti-PPARg (DBD mutation: PPARg1 K132A/R137A, NR concentration 270 nM)
# Procedure, shortened: as §1
# [15] = tested on: PPARg homodimer (NR concentration 180 nM)
# Procedure, shortened: as §1
# [16] = tested on: PXR:RXRa (NR concentration 270 nM, RXRa partner concentration 90 nM)
# Procedure, shortened: as §1
# [17] = tested on: PXR homodimer (NR concentration 270 nM)
# Procedure, shortened: as §1
# [18] = tested on: RARa:RXR (NR concentration 270 nM, RXRa partner concentration 90 nM)
# Procedure, shortened: as §1
# [19] = tested on: RARa homodimer (NR concentration 270 nM)
# Procedure, shortened: as §1
# [20] = tested on: RARb:RXRa (NR concentration 270 nM, RXRa partner concentration 90 nM)
# Procedure, shortened: as §1
Sequence,PBM binding z-score [1],PBM binding z-score [2],PBM binding z-score [3],PBM binding z-score [4],PBM binding z-score [5],PBM binding z-score [6],PBM binding z-score [7],PBM binding z-score [8],PBM binding z-score [9],PBM binding z-score [10],PBM binding z-score [11],PBM binding z-score [12],PBM binding z-score [13],PBM binding z-score [14],PBM binding z-score [15],PBM binding z-score [16],PBM binding z-score [17],PBM binding z-score [18],PBM binding z-score [19],PBM binding z-score [20]
TTACCAAGGTGAGCTAAGGTCGTTGATCCAACTC,3.04,1.56,-0.466,0.977,-1.12,1.66,0.5,1.42,0.431,0.771,1.04,1.93,-0.698,-0.173,0.0568,4.6,0.308,2.41,-1.25,1.91
CCTAGCAGGCCAGGGTAACTCAAGCATTTCGCTT,-0.463,-0.678,-0.559,-0.682,-1.09,0.0169,-0.112,-0.182,-1.01,-0.605,0.216,-0.0636,-1.68,-1.83,-0.387,-0.679,-0.762,-0.455,-0.937,-0.102
TAGTCTAGGTCAGATCGGGCCAGTATACGCTATA,1.81,1.91,0.186,1.13,1.4,2.38,2.36,2.4,0.965,1.92,4.19,4.5,1.78,1.67,1.18,1.33,-0.0787,1.54,-0.273,3.25
CGAACGAGGGCATGAGTTGAAAGCAAATGCCGAT,0.434,0.165,-0.523,0.0977,-0.959,1.85,1.37,1.83,0.552,1.12,2.92,2.09,-0.35,-0.394,0.0525,0.538,-0.57,0.846,-0.757,1.96
GATACAGGGTCAAGGCCATAGTACGCGTATTGAT,6.45,4.12,0.059,3.75,0.018,5.51,6.08,5.45,2.63,4.43,2.5,4.05,0.702,-0.195,1.64,3.94,0.404,4.65,0.823,4.41
TCTTGTAGATCAATAGAGGTTAACAAAGTGCGCT,0.932,4.21,0.47,2.29,0.171,2.18,0.373,1.66,2.57,2,1.65,1.38,0.608,1.56,0.466,3.82,0.45,2,0.875,1.02
GCATAGAGGTAATACAAGGTGAAAGTCCGATTGT,1.25,3.39,-0.00697,1.1,-0.79,1.51,0.691,0.857,0.448,0.729,1.06,1.35,0.658,0.616,0.00249,1.03,-0.217,1.18,0.413,0.751
TAGCCTAGGTCATTCACGGGCCAGTATAGAAAGC,4.64,3.74,0.702,2.48,0.779,3.36,2.05,2.19,0.448,1.74,1.89,2.6,1.17,0.147,2.35,2.01,-0.0937,2.84,0.0278,3.69
CGTCCAAGGTCATCGGAGGTCAGTGAAGACAGAT,8.01,7.87,5.77,6.23,1.29,5.95,5.99,5.91,2.4,4.7,3.14,4.14,0.99,1.08,6.99,7.33,7.36,6.63,3.02,5.5
